PubChem BioAssay

Each compound was assayed against Pro-neuregulin-1, membrane-bound isoform (Homo sapiens) (UniProt Q02297) (assay: small molecules binding neuregulin-1 protein – biochemical, small-molecule microarray, fluorescence 635/667, psychiatric disease protein project, primary screen (AID 1075;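 further: score combines 667 nm spot fluorescence with signal to noise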)). Conditions: NRG1 binding, 635 nm fluorescence, higher = more signal.
Chain of Pro-neuregulin-1, membrane-bound isoform (Homo sapiens) (Q02297 whole entry, looked up, canonical isoform): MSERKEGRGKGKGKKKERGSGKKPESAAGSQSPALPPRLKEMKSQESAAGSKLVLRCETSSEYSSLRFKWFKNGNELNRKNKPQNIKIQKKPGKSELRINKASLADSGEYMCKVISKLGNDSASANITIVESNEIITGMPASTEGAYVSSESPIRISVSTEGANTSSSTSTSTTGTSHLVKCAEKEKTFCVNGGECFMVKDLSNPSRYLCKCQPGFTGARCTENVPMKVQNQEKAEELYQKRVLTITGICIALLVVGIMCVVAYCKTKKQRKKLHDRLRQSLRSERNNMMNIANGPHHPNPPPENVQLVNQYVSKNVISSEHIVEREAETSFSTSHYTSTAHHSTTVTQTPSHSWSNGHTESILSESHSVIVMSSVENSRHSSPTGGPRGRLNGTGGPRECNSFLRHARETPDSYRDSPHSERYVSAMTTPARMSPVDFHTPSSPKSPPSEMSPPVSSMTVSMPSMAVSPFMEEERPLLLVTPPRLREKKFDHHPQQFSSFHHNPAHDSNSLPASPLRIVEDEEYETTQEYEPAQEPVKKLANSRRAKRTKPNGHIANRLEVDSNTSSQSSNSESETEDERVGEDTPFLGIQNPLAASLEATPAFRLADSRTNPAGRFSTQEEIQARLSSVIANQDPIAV

Row | Compound | composite z-score
1 | COc1ccc(COC(=O)NN=C2C[C@@H](O)[C@@H](O)[C@@H]3[C@@H]4C(=O)N(C[C@@H]5CCCO5)C(=O)[C@@H]4CC[C@H]23)cc1 | -0.234
2 | CCOC(=O)[C@H](Cc1ccccc1)NC(=O)CCC1CC(OC(=O)NCCc2ccc(F)cc2)CC2(CCCC(COC(=O)NCCC(C)C)O2)O1 (stereo partly specified) | 0.539
3 | COC(=O)CC=C[C@@H](C)[C@@H](C=NOC[C@@H](O)[C@H]1O[C@@H]2OC(C)(C)O[C@@H]2[C@H]1O)OC | -0.0348
4 | C[C@]12CCC3c4ccc(OCC5CO5)cc4CCC3C1CC[C@@H]2O (stereo partly specified) | 0.703
5 | CCOC(=O)CCN1C(=O)[C@H]2[C@H]3[C@H](O)[C@H](O)CC(=NO[C@@H]4O[C@H](CO)[C@@H](O)[C@H](O)[C@H]4O)[C@@H]3CC[C@H]2C1=O | 0.254
6 | CC(CCN1CCCCc2nc(C)c(C)cc21)=NO[C@H](C)c1cn([C@@H]2COC[C@H]2O)nn1 | 0.172
7 | COc1ccc(COC(=O)NN=C2C[C@@H](O)[C@@H](O)[C@@H]3[C@@H]4C(=O)N(c5cccc(Oc6ccccc6)c5)C(=O)[C@@H]4CC[C@H]23)cc1 | 0.783
8 | CC=CC1=C(CO)[C@H](O)[C@H]2O[C@H]2[C@@H]1O | -0.356
9 | CC1(C)O[C@H]2OC([C@H](O)CON3C(=O)c4ccccc4C3=O)[C@H](O)[C@H]2O1 (stereo partly specified) | 0.166
10 | CCOC(=O)NN=C1C[C@@H](O)[C@@H](O)[C@@H]2[C@@H]3C(=O)N(CC)C(=O)[C@@H]3CC[C@H]12 | -0.313
11 | CC(=O)OC[C@H]1O[C@@H](ON=C(C)CCC(=O)OC[C@H]2O[C@H](C#Cc3ccccc3)C=C[C@@H]2Oc2ccc(C)cc2)[C@H](OC(C)=O)[C@@H](OC(C)=O)[C@@H]1OC(C)=O | 0.51
12 | Cc1cc2c(nc1C)CCCCN2CC(O)CN1CCCc2nc(-c3ccc(Br)cc3)ccc21 (stereo unspecified) | 0.548
13 | CCOC(=O)CCN1C(=O)[C@H]2[C@H]3[C@H](O)[C@H](O)CC(=NOCC=C(C)CCC=C(C)C)[C@@H]3CC[C@H]2C1=O | 0.258
14 | CC(=O)OC[C@H]1O[C@@H](ON=C(C)CCN2CCCCc3nc(C)c(C)cc32)[C@H](OC(C)=O)[C@@H](OC(C)=O)[C@@H]1OC(C)=O | 0.853
15 | CC(=O)OC[C@H]1O[C@H](CCON=C(C)C)C=C[C@@H]1OC(C)=O | -0.172
16 | CCCNC(=O)OC[C@H]1O[C@H](CCON=C[C@@H](NS(=O)(=O)c2ccc(C)cc2)[C@H](C)C=CCC(=O)OC)C=C[C@@H]1Oc1ccc(OC)cc1 | -0.703
17 | CCCC[C@H]1CN2[C@@H](CC[C@@H](C)[C@@H]2c2ccc(Br)cc2)C(=O)O1 | 1.19
18 | CCC1=NOC(CCC2CC(OC(=O)NCc3cccc4c3OCO4)CC3(CCCC(COC(=O)NCCc4ccc(Cl)cc4)O3)O2)C1 (stereo unspecified) | 1.44

Row | Compound | composite z-score
19 | COc1ccc(O[C@H]2C=C[C@@H](C#Cc3ccccc3)O[C@@H]2CO)cc1 | 0.658
20 | CC(C)CON=C1[C@H]2CCn3c(=O)n(C)c(=O)n3[C@H]2[C@H](O)[C@@H]2O[C@H]12 | 0.288
21 | COC(=O)[C@@H]1CC[C@H](C)[C@@H](c2ccc(Br)cc2)N1C[C@@H](O)CN=[N+]=[N-] | 0.117
22 | COC(=O)[C@H](C)NC(=O)CCC1CC(OC(=O)NCCc2ccc(F)cc2)CC2(CCCC(COC(=O)NCc3ccccc3)O2)O1 (stereo partly specified) | 0.648
23 | O=C1C[C@H](c2ccccc2)[C@H](c2ccc(Br)cc2)O1 | -0.482
24 | COc1ccc(O[C@H]2C=C[C@@H](c3ccccc3)O[C@@H]2COC(=O)CCC(C)=NOC[C@@H](O)COCc2ccco2)cc1 | -1.28
25 | O=C1[C@H]2[C@H]3[C@H](O)[C@H](O)CC(=NOCc4ccccc4)[C@@H]3CC[C@H]2C(=O)N1c1cccc(Oc2ccccc2)c1 | 1.48
26 | O=C1[C@H]2[C@H]3[C@H](O)[C@H](O)CC(=NOC[C@@H](O)COCc4ccco4)[C@@H]3CC[C@H]2C(=O)N1Cc1ccc2c(c1)OCO2 | -0.285
27 | CCOC(=O)[C@H](CC(C)C)NC(=O)CCC1CC(OC(=O)NCc2ccc3c(c2)OCO3)CC2(CCCC(COC(=O)NCc3ccccc3)O2)O1 (stereo partly specified) | 0.929
28 | O=C1C2=CC[C@H]3C(=O)N(C4CCCCC4)C(=O)[C@H]3[C@H]2[C@H](O)[C@@H]2O[C@H]12 | -0.0738
29 | C=CCOCC1CN2[C@@H](CC[C@@H](C)[C@@H]2c2ccc(Br)cc2)C(=O)O1 (stereo partly specified) | -0.391
30 | CCOC(=O)[C@H](Cc1ccccc1)NC(=O)CCC1CC(OC(=O)NCc2ccc3c(c2)OCO3)CC2(CCCC(COC(=O)NCCOc3ccccc3)O2)O1 (stereo partly specified) | 0.833
31 | CCN1C(=O)[C@H]2[C@H]3[C@H](O)[C@H](O)CC(=NO[C@@H](C)c4cc(-c5c(C)cc(C)cc5C)no4)[C@@H]3CC[C@H]2C1=O | 1.08
32 | O=C(NN=C1C[C@@H](O)[C@@H](O)[C@@H]2[C@@H]3C(=O)N(c4ccc(F)cc4F)C(=O)[C@@H]3CC[C@H]12)OCc1ccccc1 | 1.47
33 | CC#CCOCCC=C1c2ccccc2[C@@H](OC)[C@@H]1C | -0.361
34 | CC(CCC(=O)OC[C@H]1O[C@H](C#Cc2ccccc2)C=C[C@@H]1Oc1ccc(C)cc1)=NO[C@H](C)c1cn([C@@H]2COC[C@H]2O)nn1 | -0.0103
35 | COC(=O)[C@@H]1CC[C@H](C)[C@@H](c2ccc(C)cc2)N1C(=O)c1ccc(C=NOC[C@H]2O[C@H](c3ccccc3)C=C[C@@H]2Oc2ccc(OC)cc2)cc1 | 0.0379
36 | CC(=O)OC[C@H]1O[C@@H](ON=C2[C@H]3CCn4c(=O)n(-c5ccccc5)c(=O)n4[C@H]3[C@H](O)[C@@H]3O[C@H]23)[C@H](OC(C)=O)[C@@H](OC(C)=O)[C@@H]1OC(C)=O | 0.471
